The record followed here is PubChem BioAssay AID1645887 (National Center for Advancing Translational Sciences (NCATS), 2021).

Values joined by “and” are separate entries in the source; they are usually repeats but may differ in a detail not shown here. Equal values may be shown once. Among all 16,000 compounds or so, about 40 (0.2%) were called active. Inconclusive results (about 1%) are left out. The sample as a whole holds a higher share of actives than the screen did. Values without a mark were called inactive. Calls come from the whole dose curve; as a rule, active = well fitted activation curve with a large enough effect; inconclusive = small, poorly fitted or top-dose-only effect, or another doubt; inactive = no such curve, though single readings can be large or run the other way.
% is set by controls: 0 for no effect and ±100 for the full control effect; potency is the fitted concentration of half-maximal effect.

This assay deals with Rap guanine nucleotide exchange factor 4 (Homo sapiens) (UniProt Q8WZA2). Put plainly: Validation qHTS for agonist of cAMP-regulated guanine nucleotide exchange factor 4 (EPAC2).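 For activation: exchange makes BODIPY-GDP fluorescence drop when released from Rap1B; series mostly up to about 150 µM.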 The note with it: EPAC2 Rap1B BODIPY-GDP exchange, fluorescence; activation: hits give high values. The text has this: Principle Investigator: Xiaodong Cheng Ph.D.
Chain of Rap guanine nucleotide exchange factor 4 (Homo sapiens) (Q8WZA2 whole entry, looked up): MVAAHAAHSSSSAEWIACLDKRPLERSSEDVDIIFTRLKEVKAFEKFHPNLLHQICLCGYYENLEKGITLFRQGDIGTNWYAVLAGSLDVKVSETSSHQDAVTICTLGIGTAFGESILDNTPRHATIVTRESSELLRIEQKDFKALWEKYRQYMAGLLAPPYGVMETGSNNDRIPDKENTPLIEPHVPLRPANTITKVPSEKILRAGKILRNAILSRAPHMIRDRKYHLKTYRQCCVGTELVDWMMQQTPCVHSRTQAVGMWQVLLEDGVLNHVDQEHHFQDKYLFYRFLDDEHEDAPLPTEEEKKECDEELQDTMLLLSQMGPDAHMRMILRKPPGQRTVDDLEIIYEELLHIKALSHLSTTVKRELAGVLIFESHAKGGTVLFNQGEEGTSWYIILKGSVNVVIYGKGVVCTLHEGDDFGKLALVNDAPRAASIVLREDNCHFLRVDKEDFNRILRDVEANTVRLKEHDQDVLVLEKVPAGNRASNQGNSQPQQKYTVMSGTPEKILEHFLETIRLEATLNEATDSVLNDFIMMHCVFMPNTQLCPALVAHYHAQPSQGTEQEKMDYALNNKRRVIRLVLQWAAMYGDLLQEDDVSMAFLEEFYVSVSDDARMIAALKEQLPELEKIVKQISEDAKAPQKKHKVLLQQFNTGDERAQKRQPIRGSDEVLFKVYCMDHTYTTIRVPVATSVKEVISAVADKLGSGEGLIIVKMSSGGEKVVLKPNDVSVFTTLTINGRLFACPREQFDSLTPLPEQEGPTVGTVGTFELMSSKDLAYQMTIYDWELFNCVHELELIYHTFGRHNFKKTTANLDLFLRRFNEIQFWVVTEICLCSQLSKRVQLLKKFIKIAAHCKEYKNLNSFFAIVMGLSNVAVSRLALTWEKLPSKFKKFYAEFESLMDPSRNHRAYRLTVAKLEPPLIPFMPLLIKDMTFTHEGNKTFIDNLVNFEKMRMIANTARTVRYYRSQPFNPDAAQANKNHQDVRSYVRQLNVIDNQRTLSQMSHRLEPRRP
The University of Texas Medical Branch, […], TX
In multi-cellular eukaryotic organisms, the effects of cAMP are transduced by two ubiquitously-expressed intracellular cAMP receptors, the classic protein kinase A/cAMP-dependent protein kinase (PKA/cAPK) and the more recently discovered exchange protein directly activated by cAMP/cAMP-regulated guanine nucleotide exchange factor (EPAC/cAMP-GEF). Both PKA and EPAC are ubiquitously expressed in all tissues, and an increase in intracellular cAMP levels will lead to the activation of both PKA and EPAC. Therefore, careful dissections of the individual role and relative contribution of EPAC and PKA within the overall cAMP signaling in various model systems are critical for further elucidating the mechanism of cAMP signaling. To date no EPAC-specific antagonists and agonist, as well as isoform-specific agonists have been reported, and developing EPAC-specific pharmacological probes to determine the physiological functions that EPAC play in the overall cAMP-mediated signaling remains a major challenge within the research field. Furthermore, identified regulators of EPAC may lead to new mechanism-based therapeutic strategies specifically targeting the EPAC / cAMP-signaling components as EPAC has been implicated to play important roles in major human pathological conditions such as diabetes, heart disease, and cancer.
This qHTS will be used to screen the Molecular Libraries Small Molecule Repository (MLSMR) as a concentration-titration series using the NCGC unique quantitative screening (qHTS) platform to find activators for EPAC1. In addition, this assay will also be used as a counterscreen for the EPAC2 qHTS. This fluorescent based assay is developed and validated for EPAC1 that measures exchange using EPAC effector Rap1 complex with BODIPY-GDP, a GDP analog with a tethered fluorophores. Activators are identified by monitoring the change in fluorescence signal as the exchanged free BODIPY-GDP has a reduced fluorescence compared to Rap1-bound BODIPY-GDP. Increase in signal (activation) is the desired outcome for the EPAC1 agonist while no activity in this assay is desired for the EPAC2 agonist counterscreen.
[1] de Rooij, J., Zwartkruis, F. J., Verheijen, M. H., Cool, R. H., Nijman, S. M., Wittinghofer, A., and Bos, J.L. (1998) Nature 396, 474-477.
Briefly, three uL of reagents (100 nM EPAC2, 250 nM RAP1B-BODIPY-GDP, 50 uM GDP) were dispensed into a 1536-well Greiner black solid-bottom medium binding assay plate. Controls and test compounds (23 nL) were transferred to the plate via a Kalypsys pin tool equipped with a 1536-pin array. The plates were centrifuged at 1,000 rpm for 15 seconds followed by 5 minute incubation at room temperature. The assay plates were read at 5 minute intervals for 30 minutes in the ViewLux plate reader using 480nm excitation and 540nm emission filters. The results were normalized to the agonist positive control of 6.5 mM cAMP.
Background: Quantitative high-throughput screening tests each substance at several concentrations.
As for `CN(C)C(=O)c1ccc(-c2nc(N3CCOCC3)c3ccccc3n2)cc1`, the activation is -5.48%.

Regarding `C[N+](C)(CCOc1ccccc1)Cc1cccs1`, the activation is -2.61%.

In the case of `Cc1cc(=O)oc2c(O)c(O)ccc12`, the activation is -5.12%.

On to `CCNc1ncc2nc(-c3cccs3)c(=O)n(CCc3ccccc3)c2n1`, for which the activation was -14%.

`COC(=O)C1N[C@@H]([C@@H](NC(=O)COc2ccccc2)C(=O)Nc2ccc(OC)cc2)SC1(C)C` (some centres not stated): the activation is -24.1%.

Turning to `COc1cccc2c1C(=O)c1c(O)c3c(c(O)c1C2=O)C[C@@](O)(C(=O)CO)C[C@@H]3O[C@H]1C[C@H](N)[C@H](O)[C@H](C)O1`, the activation is -17.2%.

With `COc1ccccc1-c1ccnc(-n2ncc(C(=O)NCc3cccnc3)c2C)n1`, the activation was 8.95%.

With `CCCCCCC[n+]1ccc(/C=C/c2c(C)[nH]c3ccccc23)c2ccccc21`, the activation was -18.3%.

On to `NC(=S)c1ccc[n+]([C@@H]2O[C@@H](COP(=O)([O-])OP(=O)(O)OC[C@H]3O[C@@H](n4cnc5c(N)ncnc54)[C@H](OP(=O)(O)O)[C@@H]3O)C(O)C2O)c1` (some centres not stated), for which the activation was -34.4%.

As for `COc1cccc(CNC(=O)c2c(OC)cc(=O)n3c2CCN(C(=O)c2csc(C)n2)CC3)c1`, the activation is 1.41%.

For `O=C1[C@H](Cc2ccccc2)NC/C=C\C[C@@H](c2ccc(Cl)cc2)N1Cc1ccccc1`, the activation was -43%.

Turning to `CCNc1ncc2nc(-c3cccs3)c(=O)n(CCC#N)c2n1`, the Potency is 50.1 µM (active).

For the compound `CC[C@@]1(O)C(=O)OCc2c1cc1n(c2=O)Cc2cc3c([N+](=O)[O-])cccc3nc2-1`, the activation is 5.92%.

On to `CN(C)c1ccc(/C=C/c2ccnc3ccccc23)cc1Cl`, for which the activation was -5.92%.

`COc1ccc(-n2c(=O)c(-c3cccs3)nc3cnc(Nc4ccccc4)nc32)cc1`: the activation was -5.89%.

As to `CCCCCCCCCC[n+]1ccc(/C=C/c2c[nH]c3ccccc23)c2ccccc21`, the activation was -5.9%.

With `Nc1cc(N)cc(N)c1`, the Potency is 50.1 µM (active).

Turning to `N#Cc1ccc(CN2CC[C@@]3(CCCN(C(=O)c4ccco4)C3)C2)cc1`, the activation is -12.3%.

Take `Cn1c(C(c2cc3ccccc3n2C)c2cc3ccccc3n2C)cc2ccccc21`: the activation is 11.4%.

`CC[C@H]1OC(=O)[C@H](C)[C@@H](O[C@H]2C[C@@](C)(OC)[C@@H](O)[C@H](C)O2)[C@H](C)[C@@H](O[C@@H]2O[C@H](C)C[C@H](N(C)C)[C@H]2O)[C@](C)(O)C[C@H](C)C(=NOCOCCOC)[C@H](C)[C@@H](O)[C@]1(C)O`: the activation is -4.72%.

As to `O=C(O)[C@@H]1CN[C@@H](C(=O)O)C1`, the activation is 11.8%.

Regarding `Cc1cc2nc3c(=O)[nH]c(=O)nc-3n(CC(O)C(O)C(O)CO)c2cc1C` (configuration not stated), the Potency is 89.1 µM (active).

For `C[C@@H](N)CCCP(=O)(O)O`, the activation is -1.34%.

As for `OCCN(CCO)c1nc(N2CCCCC2)c2nc(N(CCO)CCO)nc(N3CCCCC3)c2n1`, the Potency was 112 µM (active) and 100 µM (active).

`CCN(CC)CCCC(C)Nc1ccnc2cc(Cl)ccc12` (configuration not stated): the activation is -8.87% and 0.526% and -22.7%.

For `CN(C)c1ncnc2ccc(-c3cccc(C#N)c3)cc12`, the activation is -0.384%.

As for `CC(=O)Oc1ccc2c(c1)CC[C@@H]1[C@@H]2CC[C@]2(C)[C@@H](O)CC[C@@H]12`, the Potency was 44.7 µM (active).

For the compound `O=c1c(-c2ccc(F)c(F)c2)nc2cncnc2n1Cc1ccccc1`, the activation was -20.1%.

Turning to `CC(=O)OCC1=C(C(=O)O)N2C(=O)C(NC(=O)CSc3ccncc3)[C@@H]2SC1` (some centres not stated), the activation was -16.2%.

In the case of `O=C(c1ccncc1)N1CCC2(CCCN(c3ccc(-c4ccccc4)cc3)C2)CC1`, the activation was -3.07%.

As to `COc1ccccc1CN1[C@@H](CC(=O)O)c2ccccc2S1(=O)=O`, the activation was -19.4%.

On to `Cc1cc2nc3c(=O)[nH]c(=O)nc-3n(C[C@H](O)[C@H](O)[C@H](O)CO)c2cc1C`, for which the Potency is 79.4 µM (active) and 100 µM (active).

As for `COC(=O)C1[C@H]2SC(C)(C)C(C(=O)OC)N2C(=O)N1Cc1ccccc1` (some centres not stated), the activation is -17.5%.

Consider `Clc1ccc[n+](CCCCC[n+]2cccc(Cl)c2)c1`, for which the activation was -27.9%.

Turning to `Cc1cnc(CNc2cc(-c3ccc(N(C)C)cc3)ncn2)cn1`, the activation is -19.7%.

Consider `Cc1cccc(CN2Cc3cccc4c3[C@H](C=CC4)CC2=O)c1`, for which the activation was -35.8%.

As for `Cc1oc(-c2ccccc2NC(=O)C2CCCO2)nc1CNC(=O)c1[nH]c2c(C)ccc(C)c2c1C` (configuration not stated), the activation is 8.6%.

Turning to `C[n+]1c2cc(N)ccc2cc2ccc(N)cc21` (tested in a mixture with another compound), the Potency is 22.4 µM (active).

On to `N#CC[C@H](Cc1ccccc1)N1CC[C@@H](NC(=O)OCc2ccccc2)CCC1=O`, for which the activation was -28.7%.

On to `CN(C)c1ccc(/C=C/c2c3ccccc3nc3ccccc23)cc1`, for which the activation is -14.9%.

Take `C=C1Cc2c(Cl)cc3[nH]c4c5c3c2[C@@]2(O)[C@@H]1C[C@@H]2C(C)(C)O[C@H]5[C@@H]1CC[C@@]2(O)[C@@]35O[C@@H]3[C@@H](O)[C@@H](C(=O)O)O[C@H]5CC[C@]2(C)[C@@]41C`: the activation is -9.97%.

Consider `CC(C)c1c(O)ccc2c1CCC1[C@@](C)(C=O)CCC[C@@]21C` (some centres not stated), for which the activation is 22.5%.

For `Cc1c(C(=O)NCc2ccco2)cnn1-c1ncc2c(n1)-c1ccccc1CC2`, the activation was -0.162%.

For `COc1cccc2c1C(=O)c1c(O)c3c(c(O)c1C2=O)C[C@@](O)(C(=O)CO)C[C@@H]3O[C@H]1C[C@H](N)[C@H](O[C@@H]2CCCCO2)[C@H](C)O1`, the activation was 1.58%.

Take `CC(C)CN1CCC2(CC1)CCN(C(=O)c1ccco1)CC2`: the activation was -7.83%.

For the compound `[C-]#[N+]c1cc(-c2ccncc2)c(C)[nH]c1=O`, the activation was -4.45%.

Take `O=C(Nc1ccc(C(F)(F)F)cc1[N+](=O)[O-])O[C@H]1[C@H](Cc2ccccc2)NS(=O)(=O)[C@H]2C[C@@H]3C=C[C@]12O3`: the activation is -19.6%.

As for `COc1cccc(Nc2ncc3nc(C)c(=O)n(C[C@H]4CCCO4)c3n2)c1`, the activation is -13.4%.

`CCOC(=O)CCC(=O)O[C@H]1C(O[C@@H]2C(C)[C@H](O[C@H]3C[C@@](C)(OC)C(O)C(C)O3)C(C)C(=O)OC(CC)[C@@](C)(O)C(O)[C@H](C)C(=O)C(C)C[C@]2(C)O)OC(C)CC1N(C)C` (some centres not stated): the activation is -16.2%.

As to `CC(=O)NCCNc1nc(-c2ccccc2CN(C)C)nc2ccccc12`, the activation was -19.9%.

Consider `FC(F)OC(Cl)C(F)(F)F` (configuration not stated), for which the Potency is 31.6 µM (active).

For the compound `Nc1ccc2nc[nH]c2c1`, the activation is -7.36%.

As for `CN(C)Cc1ccccc1-c1cncnc1Nc1ccncc1`, the activation was 2.36%.

With `Cc1nc(NCc2c(F)cccc2F)sc1-c1ccn(CCN2CCOCC2)n1`, the activation was -13.4%.

Turning to `CN(C)CCc1c[nH]c2ccc(CS(=O)(=O)N3CCCC3)cc12`, the activation was -8.07%.

On to `COc1ncc2nc(C)c(=O)n(Cc3cccs3)c2n1`, for which the activation was -6.26%.

With `Cc1ccc(N)cc1O`, the activation is 2.89%.

As for `CN(C)c1ccc(/C=C/c2ccnc3ccccc23)cc1[N+](=O)[O-]`, the activation is -6.84%.

On to `Cn1c2c(c(=O)c3ccccc31)C[C@@H](O)C(C)(C)O2`, for which the activation is -9.21%.

`COCC(=O)N1CCC[C@@]2(CCN(c3ccccn3)C2)C1`: the activation was -5.3%.

Turning to `O=c1c(-c2ccc(Cl)cc2)nc2cnc(N3CCOCC3)nc2n1Cc1ccc(F)cc1`, the activation is -11.5%.

With `Cc1cc2c(c(-c3cnccn3)c1)OC(CNC(=O)c1cc(Cl)ccc1F)C2` (configuration not stated), the activation is 5.25%.

As for `CN(C)C(=O)c1ccc(-c2cc(NCc3cccs3)ncn2)cc1`, the activation is -16.8%.

As for `Nc1ncnc2c1ncn2[C@@H]1O[C@H](COP(=O)(O)OP(=O)(O)OP(=O)(O)OP(=O)(O)OC[C@@H]2O[C@H](n3cnc4c(N)ncnc43)[C@@H](O)[C@H]2O)[C@@H](O)[C@H]1O`, the activation was 12.8% and -62.2%.

Regarding `CN(C)CCc1c[nH]c2ccc(C[C@H]3COC(=O)N3)cc12`, the Potency was 126 µM (active).

On to `Nc1ccc(O)cc1`, for which the activation was 25.8% and 23.8%.

With `CN(Cc1ccco1)c1ncnc2ccc(-c3ccccc3C(F)(F)F)cc12`, the activation was -4.16%.

On to `OC(c1cccnc1)c1ccc2c(c1)CN(Cc1cn(-c3ccccc3)nc1-c1ccccc1)CCO2` (configuration not stated), for which the activation was -2.05%.

For the compound `CC(C)C(C)/C=C/C(C)C1CCC2C3=CCC4CC(=O)CC[C@@]4(C)C3CC[C@]21C` (some centres not stated), the activation is 0.449%.

Turning to `OC(c1ccc2c(c1)CN(Cc1cccn1-c1ncccn1)CCO2)C1CCCCC1` (configuration not stated), the activation is -21.5%.

Regarding `CC(C)C[C@@H](CC#N)N1CCN(Cc2ccccc2)CCC1=O`, the activation was -11.1%.

Regarding `CC[C@@]1(O)C(=O)OCc2c1cc1n(c2=O)Cc2cc3c(CN(C)C)c(O)ccc3nc2-1`, the Potency was 89.1 µM (active).

Take `COC(=O)C(O)C1C(C)(C)C(OC(C)=O)C2CC3=C4CC(=O)OC(c5ccoc5)[C@]4(C)CCC3[C@@]1(C)C2=O` (some centres not stated): the activation was -10.7%.

Take `CN(CCO)C(=O)c1cn(C2CCCN(Cc3ccc(C(F)(F)F)cc3)C2)nn1` (configuration not stated): the activation is -15.8%.

As for `COc1ccccc1-c1nccc(NCc2ccccc2)n1`, the activation was -0.806%.

`COc1cc(CN2CCOc3ccc(C(O)c4cccnc4)cc3C2)cc(OC)c1` (configuration not stated): the activation is -13.6%.

As for `CCCCCCCCCCCCCCCCCCN(CCCCCCCCCCCCCCCCCC)c1ccc(/C=C/c2ccnc3ccccc23)cc1`, the activation was -21.8%.
